Sampled rows, rich in hits. Any-hit rate of the full collection: about 7.9%.
Marburg entry inh = qHTS for inhibitors of binding or entry into cells for Marburg Virus; Marburg virus pseudotyped entry inhibition, cell reporter; Potency, µM (top dose mostly 37.8 µM), actives largely listed as inhibitors; 300,000 tested, 1.8% active; AID 540276, 2011; calls by dose curve; tested in HEK293 cells
FMDV inh = High Throughput Screening for Foot and Mouth Disease Virus Antivirals | FMDV antiviral cell-based qHTS | Potency, µM (titrated, usually from 57.9 µM), hits mostly inhibitors | 410,000 tested, 1.2% active | AID 1159524, 2015; calls by dose curve; tested in HEK293T cells; note: read-out not given here; nearly all actives have a fitted effect of over 45% in size
LASV entry inh = qHTS for Inhibitors of binding or entry into cells for Lassa Virus | AID 540256, 2011 | 300,000 tested, 1.2% active | Potency, µM (titrated, usually from 37.9 µM), hits mostly inhibitors | Lassa virus pseudotype entry inhibition, cell reporter; calls by dose curve; tested in HEK293 cells; note: nearly all actives have a fitted effect of over 50% in size
HCV inhibitor = qHTS Assay for Inhibitors of Hepatitis C Virus (HCV); Huh7.5.1 HCVcc-Cre infection, luciferase reporter, 44 h; Potency, µM (series often up to 41.8 µM), usual class: inhibitors; 340,000 tested, 3.4% active; AID 651820, 2012; active = well fitted inhibition curve with a large enough effect; inconclusive = small, poorly fitted or top-dose-only effect, or another doubt; inactive = no such curve, though single readings can be large or run the other way
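Infectious HCVcc-Cre (~0.5 moi) was added to cells just after compound, with cells seeded 4 h earlier at 1,000 per well. Luciferase activity after 44 h culture reported infection; substrate was incubated 15 min at room temperature before reading.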
HCMV antiviral = qHTS Assay for inhibitors of the human cytomegalovirus (HCMV); HFF cells, HCMV-luciferase reporter, 72 h; hits give low values; activity change, negative = inhibition, % at 57.5 µM; 410,000 tested, 4.5% active; AID 1259415, 2018; in the data active = activity change below about -60%; inconclusive = no clear call, values can overlap the other calls; inactive = above about -39%
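Screen run at 2 compound doses on HFFs infected with reporter HCMV, MOI 1 PFU/cell. Luciferase activity from cell lysates at 72 h post infection gave inhibition relative to buffer-only and Salinomycin wells.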
Of the large screens only hits and unclear results are named; the others gave an inactive call.

C=CC[C@@H]1C=C[C@@H](Oc2ccc(OC)cc2)[C@H](CO)O1	none (no result: FMDV inh, LASV entry inh, HCV inhibitor, HCMV antiviral)
CSc1cccc(NC(=O)C2CCN(S(=O)(=O)c3ccc(F)cc3)CC2)c1	LASV entry inh inconclusive, HCV inhibitor 11.2µM (no result: FMDV inh)
Cc1onc(-c2ccccc2)c1-c1nnc(COC(=O)c2ccc(F)cc2)o1	none (no result: Marburg entry inh, LASV entry inh, HCV inhibitor)
CCC(c1nnnn1CCc1ccccc1)N(Cc1ccco1)Cc1cc2cc(C)cc(C)c2[nH]c1=O (centres undefined)	Marburg entry inh inconclusive, FMDV inh inconclusive, LASV entry inh inconclusive, HCV inhibitor 10µM, HCMV antiviral -71
CN(C)c1ccc(/C=C/c2ccc3c4ccccc4ccc3[n+]2-c2ccccc2)cc1	Marburg entry inh inconclusive, FMDV inh 13µM, LASV entry inh 11µM, HCV inhibitor 1µM, HCMV antiviral -99
O=C1/C(=C/c2ccc(O)cc2)SC(=S)N1Cc1cccnc1	Marburg entry inh inconclusive, HCMV antiviral inconclusive
Nc1ccn(C2OC(COC(=O)C34CC5CC(CC(C5)C3)C4)C(O)C2O)c(=O)n1 (centres undefined)	HCMV antiviral -97
COCc1cccc(-c2csc(C(O)c3cccc(OC)c3)n2)c1 (centres undefined)	none (no result: Marburg entry inh, LASV entry inh, HCV inhibitor)
Cc1ccc(Nc2nc3ccccc3[nH]2)nc1	Marburg entry inh inconclusive, FMDV inh inconclusive, LASV entry inh inconclusive, HCV inhibitor inconclusive, HCMV antiviral -77
N#CCCN1CCN(C(=S)c2ccc(-c3ccc(Cl)c(Cl)c3)o2)CC1	Marburg entry inh 14µM, LASV entry inh 20µM, HCV inhibitor inconclusive
CCOc1ccccc1CNC(=O)CN1C(=O)CSc2ccc(S(=O)(=O)N3CCOCC3)cc21	LASV entry inh inconclusive (no result: Marburg entry inh)
Cc1cc(=O)[nH]c(NN=Cc2cc(Br)ccc2O)n1	Marburg entry inh 2µM, LASV entry inh 10µM, HCV inhibitor inconclusive, HCMV antiviral -100
Nc1nc(-c2ccc3c(c2)NC(=O)CO3)cs1	HCV inhibitor inconclusive
Cc1nc(N2CCN(c3ccccc3)CC2)nc2c1C(=O)CC(C)C2 (centres undefined)	Marburg entry inh inconclusive, HCV inhibitor 11µM
CC(C)C(=O)N1CCC(CN=Cc2c(O)n(C3CCCCC3)c(=O)n(C3CCCCC3)c2=O)CC1	Marburg entry inh inconclusive, FMDV inh inconclusive, LASV entry inh 14µM, HCV inhibitor inconclusive
CC(C)N(Cc1ccccc1)C(=O)CN1C(=O)NC(Cc2ccccc2)(c2ccccc2)C1=O (centres undefined)	Marburg entry inh inconclusive
CCOc1ccc(NC(=O)Cn2c(=O)n(-c3cccc(OC)c3)c(=O)c3c4c(sc32)CCCC4)cc1	none (no result: HCV inhibitor)
Clc1ccc(OCCCCCN2CCCC2)c(Br)c1	Marburg entry inh inconclusive, LASV entry inh inconclusive, HCV inhibitor 10µM, HCMV antiviral inconclusive
CCCC(=O)N1CCN(c2ccc(NC(=O)c3sc4ccccc4c3Cl)cc2)CC1	none
O=C(c1ccco1)N1CCN(Cc2cc(=O)c(OCc3ccccc3F)co2)CC1	none
c1ccc2c(c1)CCc1ccccc1C2=C1CCNCC1	FMDV inh inconclusive (no result: Marburg entry inh, LASV entry inh)
COc1cc(NC(=O)c2cccc(C)c2)c(OC)cc1NC(=O)CN1CCCCC1	LASV entry inh inconclusive, HCV inhibitor inconclusive
COc1ccccc1-c1ccc(NC2CCCC2)nn1	HCV inhibitor inconclusive
Cc1cc(C(=O)NCCC2=CCCCC2)c(C)o1	Marburg entry inh 15µM, LASV entry inh inconclusive
Cc1ccc(C)c(C(=O)CN2C(=O)c3ccccc3C2=O)c1	none
Cc1ccccc1Nc1oc(-c2ccccc2)nc1-c1ccc(C(F)(F)F)cc1	LASV entry inh inconclusive (no result: FMDV inh, HCV inhibitor, HCMV antiviral)
CC1CCc2c(sc(NC(=O)Cn3cnc([N+](=O)[O-])n3)c2C(N)=O)C1 (centres undefined)	HCMV antiviral -62 (no result: Marburg entry inh, LASV entry inh)
O=C(CSCc1ccccc1)N/N=C/c1ccc(OCC(=O)N2CCCCC2)cc1	FMDV inh inconclusive, HCMV antiviral -68
O=C(O/N=C/c1ccc(Br)cc1)c1ccc(F)cc1	none
Cc1ccc(NC(=O)CN2C(=O)c3cccnc3Sc3ccccc32)cc1C	none (no result: Marburg entry inh, HCV inhibitor)
COc1cc(CNC23CC4CC(CC(C4)C2)C3)ccc1OCc1ccccc1	Marburg entry inh 5µM
CN1CCC(=C2c3ccccc3Sc3ccccc32)CC1	FMDV inh inconclusive, HCV inhibitor 10µM (no result: Marburg entry inh, LASV entry inh)
FC(F)Sc1ccc(NC(=S)NCc2ccccc2)cc1	Marburg entry inh inconclusive, LASV entry inh inconclusive, HCV inhibitor inconclusive, HCMV antiviral -88.2
CC(=O)Nc1cccc(-c2csc(Nc3ccccn3)n2)c1	Marburg entry inh inconclusive, LASV entry inh inconclusive, HCV inhibitor 11µM (no result: FMDV inh)
O=C1/C(=C\c2cccc(O)c2O)SC(=S)N1Cc1ccccc1	Marburg entry inh inconclusive, FMDV inh inconclusive, LASV entry inh inconclusive, HCV inhibitor 25µM
COc1ccc([C@H]2CC(=O)c3sc(N)nc3C2)cc1	none (no result: FMDV inh, LASV entry inh, HCV inhibitor, HCMV antiviral)
COc1ccccc1C(=O)NC(=O)Nc1c(C)cc(C)cc1C	HCV inhibitor 12.6µM, HCMV antiviral inconclusive (no result: Marburg entry inh, LASV entry inh)
COc1cc2c(C(=O)NCc3ccc4c(c3)OCO4)cn(C)c(=O)c2cc1OC	HCV inhibitor inconclusive
Cc1cc(/C=N/O)c(C)n1-c1ccccc1	Marburg entry inh inconclusive
CCN(CC)CCNC(=O)c1cc2c(=O)n(C)c3ccccc3c2s1	Marburg entry inh inconclusive, HCV inhibitor inconclusive
CCN(CC)S(=O)(=O)c1ccc(N2CCOCC2)c(NC(=O)COc2ccc(Cl)cc2)c1	HCV inhibitor 10µM, HCMV antiviral inconclusive (no result: Marburg entry inh, LASV entry inh)
CC(C)CNC(=O)c1coc(=O)c(Br)c1	Marburg entry inh inconclusive, FMDV inh inconclusive, LASV entry inh 16µM, HCV inhibitor inconclusive, HCMV antiviral -77
Cc1ccnc(Nc2nc(-c3c(C)nc4sccn34)cs2)c1	FMDV inh inconclusive, HCV inhibitor 13µM, HCMV antiviral -76
CCN1CCN(CCCOc2ccc(Cl)cc2Br)CC1	Marburg entry inh inconclusive, LASV entry inh inconclusive, HCV inhibitor inconclusive
CCOC(=O)c1ccc2ncc(C(=O)OCC)c(Nc3ccc(N4CCOCC4)cc3)c2c1	Marburg entry inh 7.9µM, FMDV inh inconclusive, LASV entry inh inconclusive, HCV inhibitor inconclusive, HCMV antiviral inconclusive
CCNC(=O)N(C)C[C@H]1N[C@@](CC)(C(=O)OC)[C@H]2C(=O)N(Cc3ccccc3)C(=O)[C@@H]12	none (no result: Marburg entry inh, LASV entry inh)
Clc1ccc(OCCN2CCCCC2)c(Cl)c1	Marburg entry inh inconclusive (no result: FMDV inh)
Cc1ccc(CNC(=O)c2sc3ccc(S(=O)(=O)N4CCCCC4)cc3c2N)cc1	HCV inhibitor 31.6µM (no result: FMDV inh, LASV entry inh, HCMV antiviral)
Nc1ccn([C@@H]2O[C@H](CO)[C@@H](O)C2O)c(=O)n1 (some centres undefined)	Marburg entry inh inconclusive, LASV entry inh inconclusive, HCV inhibitor inconclusive, HCMV antiviral -97
Cc1cc(S(=O)(=O)N2CCN(c3ccc(F)cc3)CC2)ccc1-n1cnnn1	Marburg entry inh inconclusive

Screening results from PubChem BioAssay.
